# High-throughput results as filed in PubChem BioAssay.
# MARV entry inh: qHTS for inhibitors of binding or entry into cells for Marburg Virus | 1.8% of 300,000 active | Marburg virus pseudotyped entry inhibition, cell reporter | Potency, µM (top dose mostly 37.8 µM), usual class: inhibitors | AID 540276, 2011; calls by dose curve; tested in HEK293 cells
# VACV Venus inh: qHTS for Stage-Specific Inhibitors of Vaccinia Orthopoxvirus: Venus Reporter Primary qHTS. Vaccinia virus Venus reporter expression, fluorescence. Potency, µM (titrated, usually from 36.5 µM), most hits filed as inhibitors. 0.46% of 330,000 active; calls by dose curve; tested in A549 cells; note: nearly all actives have a fitted effect of over 30% in size
# LASV entry inh: qHTS for Inhibitors of binding or entry into cells for Lassa Virus. Lassa virus pseudotype entry inhibition, cell reporter. Potency, µM (top dose mostly 37.9 µM), usual class: inhibitors. 1.2% of 300,000 active; calls by dose curve; tested in HEK293 cells; note: nearly all actives have a fitted effect of over 50% in size
# HCV inhibitor: qHTS Assay for Inhibitors of Hepatitis C Virus (HCV); Huh7.5.1 HCVcc-Cre infection, luciferase reporter, 44 h; Potency, µM (series often up to 41.8 µM), actives largely listed as inhibitors; 3.4% of 340,000 active; active = well fitted inhibition curve with a large enough effect; inconclusive = small, poorly fitted or top-dose-only effect, or another doubt; inactive = no such curve, though single readings can be large or run the other way
#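 Seed cells (1,000/well) for 4 h; treat with compound and infect with HCVcc-Cre, moi about 0.5. Incubate 44 h, then detect luciferase activity.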
# Vaccinia mCherry: qHTS for Stage-Specific Inhibitors of Vaccinia Orthopoxvirus: mCherry Reporter Primary qHTS; AID 720579, 2013; Potency, µM (series often up to 36.5 µM), hits mostly inhibitors; Vaccinia virus mCherry reporter infection, fluorescence; 0.63% of 310,000 active; calls by dose curve; tested in A549 cells; note: nearly all actives have a fitted effect of over 35% in size
# Numbers stand for hits; n = inactive; u = inconclusive; x = no result shown; ! = not active in a repeat; [ ] = dose if it differs, or a comment. An excerpt weighted towards active compounds, which were near 4.6% of everything screened.
SMILES,MARV entry inh,VACV Venus inh,LASV entry inh,HCV inhibitor,Vaccinia mCherry
O=C(c1ccc2c(c1)N(Cc1ccccc1F)C(=O)c1ccccc1S2=O)N1CCC(Cc2ccccc2)CC1 (centres undefined),u,n,u,x,n
CCOC(=O)C1=CN(Cc2cccc(F)c2)S(=O)(=O)N(CC)C1c1ccccc1 (centres undefined),x,n,x,0.562µM,u
CCOc1cc(-c2ccc(OC(=O)c3ccccc3)c(OC)c2)cc(=O)c2c(C)oc(C)c12,u,n,n,x,n
O=c1c2ccccc2nc(/C=C/c2cc(Br)ccc2O)n1CCO,x,x,x,14µM,x
COc1ccccc1C(=O)Nc1cccc(N2CCC(NCc3cnn(-c4ccccc4)n3)CC2)c1,x,n,x,x,n
COc1ccc2[nH]c(=O)c(CN(Cc3cccs3)S(=O)(=O)c3cccc4nsnc34)cc2c1,16µM!,x,u,10µM!,x
COc1ccc(NC(=O)c2cc(-c3ccccn3)nc3ccccc23)cc1S(=O)(=O)N(C)C,16µM,n,u,u,n
C=CCNc1nc(Cl)nc(Nc2cc(Cl)ccc2OC)n1,13µM,n,n,n,n
COc1ccccc1CNC(=O)c1ccc2nc(CCc3ccccc3)oc2c1,x,n,n,x,n
NCCS,11µM!,n,n,0.56µM,n
CC1CCC(C(=O)C2C(=O)C3=C(CCCC3)C2=O)CC1 (centres undefined),n,x,x,x,x
COc1ccc(C(=O)/C=C/c2ccc(N(C)C)cc2)c(OC)c1,7.1µM,n,10µM,u,u
Cc1nnc(Sc2cc(NCCCO)c([N+](=O)[O-])c3nonc23)s1,n,n,u,10µM,n
CCOC(=O)/C(=C\C=C1/Sc2ccccc2N1CC)C(C)=O,u,n,2.82µM,u,u
Cc1cccc(/C=C/c2onc(C)c2S(=O)(=O)N2CCC(C(=O)N3CCCCC3)CC2)c1,x,n,u,10µM,n
CCN(Cc1ccccc1)S(=O)(=O)c1ccc(C(=O)N(CCCN(C)C)c2nc3c(C)c(C)ccc3s2)cc1,6.3µM,u,2.8µM,13µM,11µM
O=C(NC(c1ccccc1)c1cc(Cl)c2cccnc2c1O)c1cccnc1 (centres undefined),n,x,n,n,x
O=C1C(N2CCOCC2)=C(n2nnc3ccccc32)C(=O)c2ccccc21,7.9µM,u,u,7.1µM,u
CCCCn1nc2cc(C(=O)NC3CCCc4ccccc43)ccc2c1OCC (centres undefined),x,n,x,1.8µM,u
CCc1nc2ccccc2nc1N1CCN(S(=O)(=O)c2ccc(Cl)cc2)CC1,11.2µM,n,u,n,n
CN1c2ccccc2C(C)(C)C12CC(c1cccc(S(=O)(=O)N3CCCC3)c1)=NO2 (centres undefined),0.46µM,n,0.52µM,u,n
O=C(COc1cccc2ccccc12)N/N=C/c1ccccc1OCc1ccc(C(=O)O)cc1,u,n,n,n,n
COc1ccc(-c2nnc(NC(=O)c3ccc(S(=O)(=O)N4CCCc5ccccc54)cc3)o2)cc1,u,n,u,10µM,n
COc1ccc2[nH]c(=O)c(CN(CCCN(C)C)C(=O)Nc3ccc(F)cc3)cc2c1,u,n,n,u,n
Cc1c(CCOC(=O)CC23CC4CC(CC(C4)C2)C3)sc[n+]1CC(=O)c1ccccc1,x,x,x,11µM,x
SMILES,MARV entry inh,VACV Venus inh,LASV entry inh,HCV inhibitor,Vaccinia mCherry
O=[N+]([O-])c1ccc(N/N=C/c2sc(N3CCOCC3)nc2-c2ccccc2)c(S(=O)(=O)Nc2ccccc2Cl)c1,x,u,x,3.55µM,u
CN(C)CCCn1c(SCC(=O)Nc2nc(-c3cccc(Br)c3)cs2)nc2ccccc2c1=O,11.2µM,n,u,10µM,n
CCN(C(=O)c1cc2c(=O)oc3ccc(C)cc3c2s1)c1ccccc1F,n,n,n,x,n
CCc1ccc(C(=O)c2cn(CC(=O)Nc3ccc(C)c(C)c3)c3ccccc3c2=O)cc1,u,u,u,x,n
CCCCCCC(=O)Cc1cc(OC)c(OC)cc1C=C(C(C)=O)C(=O)OC,n,x,x,x,x
CCc1sc(C(=O)Nc2ncccc2C)cc1C,n,n,n,n,n
Cc1ccc(-c2csc(N(CCO)CCCn3c(C(F)(F)F)nc4ccccc43)n2)cc1,x,u,x,10µM,n
Cn1cc(C(=O)N2CCN(c3cccc(C(F)(F)F)c3)CC2)c2c3ccccc3n(C)c2c1=O,u,n,u,x,n
CCOc1ccc(-c2onc(C(F)(F)F)c2-c2cscn2)c(O)c1,n,x,n,10µM,x
Cc1cc(=O)c(C(=O)NCCCc2ccncc2)c2n1-c1ccccc1SC(c1cccs1)C2 (centres undefined),x,n,x,x,n
CCC1(O)CC2CN(CCc3c([nH]c4ccccc34)C(C(=O)OC)(c3cc4c(cc3OC)N(C=O)C3C(O)(C(=O)OC)C(OC(C)=O)C5(CC)C=CCN6CCC43C65)C2)C1 (centres undefined),u,u,u,n,u
O=C1[C@@H]2[C@H]3[C@H](O)[C@H](O)CC(=NOC[C@@H](O)COCc4ccco4)[C@@H]3CC[C@H]2C(=O)N1Cc1ccccc1,n,x,x,x,x
COc1ccc(C2CC(C(F)(F)F)n3nc(C(=O)N(C)Cc4cn(C)nc4C)c(Cl)c3N2)cc1 (centres undefined),n,n,n,n,x
Cc1nnc(NC(=O)c2cc3ccccc3o2)s1,n,n,n,n,n
C[n+]1c2ccccc2nc2ccc(NCCO)cc21,u,n,u,14µM,n
CC(=O)c1ccc(C(=O)N(Cc2cccnc2)c2nc3c(C)c(C)ccc3s2)cc1,x,n,13µM,x,n
Cc1cnc(CNC(=O)c2c3n(c(C)cc2=O)-c2ccccc2SC(c2ccsc2)C3)cn1 (centres undefined),x,n,x,x,n
NNC(=O)Nc1cccc(C(F)(F)F)c1,n,n,n,n,n
CN1CCc2c(sc(NC(=O)c3cc(Cl)sc3Cl)c2C(N)=O)C1,x,n,x,12.6µM,u
Cc1ccc(C)c(SCC(=O)NCC(c2ccco2)N2CCCCC2)c1 (centres undefined),13µM,n,u,n,n
CC1CCCC=CC2CC(O)CC2C(O)/C=C\C(=O)O1 (centres undefined),0.398µM,x,x,x,x
Nc1nc(-c2ccc3c(c2)NC(=O)CO3)cs1,n,n,n,u,n
Cc1ccnc(NC(=O)c2ccc([N+](=O)[O-])o2)c1,u,n,u,u,n
COc1ccc(NC(=O)C(c2ccc(C)cc2)N(C)C(=O)/C=C\c2ccc3c(c2)OCO3)cc1 (centres undefined),u,n,u,x,n
Cc1cc(=O)n(CC(=O)N2CCN(c3ccc(F)cc3)CC2)c2c1c(C)nn2C,x,n,u,x,n
COCc1c(C(=O)NC2CCOC(C)(C)C2)cnn1-c1nccc(-c2cccs2)n1 (centres undefined),x,n,x,x,n
